About 79,000 compounds went through this panel and 15% of them were active in at least one assay; those are over-represented in the sample as a whole. Calls of active or inactive are those of the source. No stated cut-off is given here; in the data, active means growth inhibition above about 70%; inactive means the rest.
How the values were obtained:
[1] = NCI Yeast Anticancer Drug Screen. Data for the rad52 strain (AID 147);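 further: 0% = growth of vehicle-treated control cultures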; settings: S. cerevisiae rad52 mutant growth inhibition, hits give high values
In short: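 Here a repair-compromised yeast strain receives each compound; its growth is then quantified and normalised to vehicle-only controls.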

[2] = NCI Yeast Anticancer Drug Screen. Data for the wt1 strain (AID 149);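 further: 0% = growth of vehicle-treated wt1 cultures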; settings: S. cerevisiae wt1 strain (SPY 50644) growth inhibition, hits give high values
In short: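 Using yeast strain wt1, compound-induced growth inhibition was determined against vehicle-treated cultures.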

[3] = NCI Yeast Anticancer Drug Screen. Data for the rad50EPP+ strain (AID 151);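 further: 0% = growth of vehicle-treated control cultures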; settings: S. cerevisiae rad50 mutant strain, hits give high values
In short: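 Read-out is yeast growth inhibition relative to vehicle; cells used were the rad50EPP+ strain.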

[4] = NCI Yeast Anticancer Drug Screen. Data for the mgt1 strain (AID 153); settings: S. cerevisiae mgt1 mutant growth inhibition, hits give high values
In short: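 Measured: inhibition of mgt1 yeast growth by compound, normalized to vehicle-treated cultures.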

[5] = NCI Yeast Anticancer Drug Screen. Data for the rad50 strain (AID 155);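 further: 0% = growth of vehicle-only cultures of the same strain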; settings: S. cerevisiae rad50 strain growth inhibition, hits give high values
In short: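 Relative growth inhibition (compound vs vehicle) was measured in yeast with a defined repair-gene alteration.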

[6] = NCI Yeast Anticancer Drug Screen. Data for the mec2-1 strain (AID 157); settings: S. cerevisiae mec2-1 strain, hits give high values
In short: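 Using mec2-1 yeast: add compound, measure growth, express inhibition versus vehicle-treated cultures.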

[7] = NCI Yeast Anticancer Drug Screen. Data for the rad14 strain (AID 159);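 further: 0% = growth of vehicle-treated control cultures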; settings: S. cerevisiae rad14 strain growth inhibition, hits give high values
In short: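 Screen for anticancer potential: a yeast strain altered in DNA damage repair is grown with compound, and reduced growth is quantified against vehicle controls.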

[8] = NCI Yeast Anticancer Drug Screen. Data for the sgs1 mgt1 strain (AID 161);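 further: 0% = growth of cultures given vehicle only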; settings: S. cerevisiae sgs1 mgt1 strain, hits give high values
In short: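 Yeast cells carrying a defined DNA-repair defect were exposed to test compounds. Growth inhibition was measured relative to vehicle-treated controls.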

[9] = NCI Yeast Anticancer Drug Screen. Data for the CLN2oe strain (AID 163);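 further: 0% = growth of vehicle-only control cultures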; settings: S. cerevisiae CLN2oe strain, hits give high values
In short: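 Whole-cell yeast growth assay. A strain engineered for altered cell-cycle control received compound, and inhibition relative to vehicle-treated cultures was recorded.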

[10] = NCI Yeast Anticancer Drug Screen. Data for the cln2 rad14 strain (AID 165);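 further: 0% = growth equal to vehicle treated cultures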; settings: S. cerevisiae cln2 rad14 strain, hits give high values
In short: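 Yeast strain cln2 rad14, bearing defects in cell cycle control and DNA repair, serves as the test system; values reflect growth inhibition compared with vehicle.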

[11] = NCI Yeast Anticancer Drug Screen. Data for the bub3 strain (AID 167); settings: S. cerevisiae bub3 mutant strain, hits give high values
In short: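 Screening used yeast with an engineered genetic alteration affecting cell cycle control. Compound-exposed cultures were compared with vehicle cultures, and reduced growth was taken as inhibition.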

[12] = NCI Yeast Anticancer Drug Screen. Data for the wt2 strain (AID 169);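 further: 0% = growth of vehicle-treated yeast cultures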; settings: S. cerevisiae wt2 strain growth inhibition, hits give high values
In short: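 Treated yeast vs. vehicle-treated yeast: growth inhibition determined.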

[13] = NCI Yeast Anticancer Drug Screen. Data for the mlh1 strain (AID 171);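 further: 0% = growth of vehicle-treated control cultures of the same strain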; settings: S. cerevisiae mlh1 strain growth inhibition, hits give high values
In short: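 A yeast strain with a defined genetic lesion serves as the test organism. Cultures receive compound or vehicle, and growth is measured.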

[14] = NCI Yeast Anticancer Drug Screen. Data for the sgs1 strain (AID 173);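 further: 0% = growth of vehicle-only control cultures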; settings: S. cerevisiae sgs1 mutant, hits give high values
In short: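 A genetically defined yeast mutant is incubated with the test compound, and its growth is compared to that of the same strain given vehicle.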

[15] = NCI Yeast Anticancer Drug Screen. Data for the mlh1 rad18 strain (AID 175); settings: S. cerevisiae mlh1 rad18 strain growth inhibition, hits give high values
In short: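 Steps: expose repair-defective yeast to compound; measure growth; express inhibition against vehicle-treated controls.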

[16] = NCI Yeast Anticancer Drug Screen. Data for the rad18 strain (AID 177); settings: S. cerevisiae rad18 mutant growth inhibition, hits give high values
In short: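 Measured value is growth inhibition of a yeast strain bearing a DNA repair alteration, referenced to vehicle-treated cells.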

[17] = at 5.0 µM (retest, dose inferred, filed as 0.5)
[18] = at 50.0 µM (retest, dose inferred, filed as 5.0)

Measured: growth inhibition

N#CC1OB(O)c2ccccc21 (stereo not drawn)
active: [5]; [18] 81%
inactive: [1]; at 1.2 µM -9% | [1]; at 3.7 µM -6% | [1]; at 11.0 µM -5% | [1]; at 33.0 µM -5% | [1]; at 100.0 µM 3% | [2]; at 1.2 µM -5% | [2]; at 3.7 µM -4% | [2]; at 11.0 µM -5% | [2]; at 33.0 µM -4% | [2]; at 100.0 µM 0% | [3]; at 1.2 µM -2% | [3]; at 3.7 µM 4% | [3]; at 11.0 µM 4% | [3]; at 33.0 µM 17% | [3]; at 100.0 µM 26% | [4]; at 1.2 µM -7% | [4]; at 3.7 µM -4% | [4]; at 11.0 µM -2% | [4]; at 33.0 µM 0% | [4]; at 100.0 µM -3% | [5]; at 1.2 µM -13% | [5]; at 3.7 µM -10% | [5]; [17] -126% | [5]; at 11.0 µM 4% | [5]; at 33.0 µM 10% | [5]; at 50.0 µM 58.2% | [5]; at 100.0 µM 11% | [6]; at 1.2 µM 1% | [6]; at 3.7 µM 0% | [6]; [17] -51% | [6]; at 11.0 µM 3% | [6]; at 33.0 µM 1% | [6]; [18] -27% | [6]; at 50.0 µM 27.9% | [6]; at 100.0 µM -7% | [7]; at 1.2 µM -3% | [7]; at 3.7 µM 0% | [7]; at 11.0 µM -2% | [7]; at 33.0 µM -2% | [7]; at 100.0 µM 1% | [8]; [17] -61% | [8]; [18] -2% | [8]; at 50.0 µM 27.1% | [9]; at 1.2 µM 0% | [9]; at 3.7 µM -2% | [9]; at 11.0 µM 1% | [9]; at 33.0 µM -7% | [9]; at 100.0 µM -2% | [10]; [17] -57% | [10]; [18] -42% | [10]; at 50.0 µM 21% | [11]; at 1.2 µM -11% | [11]; at 3.7 µM -10% | [11]; [17] -64% | [11]; at 11.0 µM -6% | [11]; at 33.0 µM -10% | [11]; [18] -36% | [11]; at 50.0 µM 69.7% | [11]; at 100.0 µM -4% | [12]; at 1.2 µM 0% | [12]; at 3.7 µM 0% | [12]; at 11.0 µM -1% | [12]; at 33.0 µM -2% | [12]; at 100.0 µM -2% | [13]; at 1.2 µM 7% | [13]; at 3.7 µM -5% | [13]; at 11.0 µM -6% | [13]; at 33.0 µM -6% | [13]; at 100.0 µM -7% | [14]; at 1.2 µM 1% | [14]; at 3.7 µM 1% | [14]; at 11.0 µM 2% | [14]; at 33.0 µM 1% | [14]; at 100.0 µM 1% | [15]; [17] -115% | [15]; [18] 7% | [15]; at 50.0 µM 60.9% | [16]; at 1.2 µM -4% | [16]; at 3.7 µM -1% | [16]; at 11.0 µM 1% | [16]; at 33.0 µM 2% | [16]; at 100.0 µM 6%

Source: PubChem BioAssay (NCI)
